Results on 91 compounds are retold here after PubChem BioAssay AID1878 (Sanford-Burnham Center for Chemical Genomics, 2009).

SMILES strings stand for the structures. Out of some 1,000 compounds screened, about 200 (20%) were called active. Only a sample is shown. Results with a measured potency or affinity are listed apart. Unmarked numbers belong to inactive results. No stated cut-off is given here; in the data, active means inhibition above about 55%; inactive means the rest.

The term inhibition denotes the change of the read-out against control, counted positive when it falls.

Sequence of Dual specificity protein phosphatase 3 (Homo sapiens) (P51452 whole entry, looked up): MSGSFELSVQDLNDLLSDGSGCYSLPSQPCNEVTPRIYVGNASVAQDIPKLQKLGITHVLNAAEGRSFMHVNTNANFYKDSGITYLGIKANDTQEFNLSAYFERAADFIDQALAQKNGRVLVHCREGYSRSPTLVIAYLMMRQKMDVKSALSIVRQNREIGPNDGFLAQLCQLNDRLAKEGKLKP

This assay has as its target Dual specificity protein phosphatase 3 (Homo sapiens) (UniProt P51452). As to the kind of experiment: VHR1 phosphatase inhibitors, biochemical (AID 1878). Conditions: recombinant VHR phosphatase, fluorogenic substrate; at 13.3 µM; hits give high values.
For `COc1cccc(C(N)=O)c1OC(=O)Cc1ccccc1F`, the inhibition was -0.1%.
`Cc1oc(-c2ccc(Cl)cc2)nc1CS(=O)CC(=O)NCCN1CCCCCC1` (stereo unspecified): the inhibition was -27.9%.
Next, `Cc1nn(CC(=O)NCCCN2CC(C)CC(C)C2)c(=O)c2cccn12` (stereo unspecified): -10.3%.
Next, `CC(C)(C)c1ccc(O)c(N=Cc2c(O)ccc3ccccc23)c1`: -0.4%; `CNC1(C(N)=O)CCNCC1`: -8.1%.
Next, `O=C(NCCCN1CCCCC1)c1ccc(CS(=O)c2ccc(Cl)cc2)o1` (stereo unspecified): -3.5%; `O=C(NCc1ccccc1Cl)C1CCC(CNc2nc(=S)[nH]c3ccccc23)CC1` (stereo unspecified): -7%.
As to `O=c1[nH]c2ccc(NS(=O)(=O)c3ccc(F)c(Cl)c3)cc2[nH]1`, the inhibition is -7.2%.
Take `N#Cc1c(-c2cccs2)nc(SCC(=O)c2ccc(Br)cc2)[nH]c1=O`: the inhibition is 95.4% (active).
As for `Cc1ccc(S(=O)(=O)NCC(=O)N2CCc3ccccc3C2)cc1`, the figure is 7.4%.
As for `CCOC(=O)C1(CCOc2ccccc2)CCN(CC(O)CO)CC1` (stereo unspecified), the figure is -7.8%; as for `COCCNc1cc(C)nc2c3c(C)cc(C)nc3nn12`, 9.5%.
As for `Cc1cc(C)c(S(=O)(=O)Cc2ccccc2)c(Cl)n1`, the figure is 7.3%; as for `Cc1ccc(NC(=O)NCCN2CCCCC2)cc1C`, -2%; as for `Cc1occc1C(=O)N1CCCC(CCC(=O)NCc2ccc(F)c(F)c2)C1` (stereo unspecified), -8.6%.
`COc1cc2cc(C(=O)Nc3ccc4c(c3)OCCO4)[nH]c2cc1OC`: the inhibition was -3.4%.
As for `S=C(c1ccc(OCc2ccccc2)cc1)N1CCCC1`, the figure is 7.3%.
`COC(=O)c1ccc(CNC(=O)C2CCC(=O)N(Cc3ccccn3)C2)cc1` (stereo unspecified): the inhibition was -6%.
As for `Cc1nnc(NC(=O)c2cccc(Br)c2)s1`, the figure is 4%; as for `C[C@]12CCC3=C4CCC(=O)C=C4CC[C@H]3C1CC[C@@H]2O` (stereo partly specified), 14.2%.
For `Cn1c(=O)c(=O)n(C)c2cc(N3CCOCC3)c(NS(=O)(=O)c3ccc(F)c(Cl)c3)cc21`, the inhibition was -2.4%.
For the compound `COc1ccc(-n2nc(C(=O)Nc3ccc(OC)c(OC)c3)c3c4ccccc4n(C)c3c2=O)cc1`, the inhibition is 94.9% (active).
Next, `Cc1cc(Cl)cc(Cl)c1OCCN1CCCC1`: -2.7%.
As for `Cc1cc(NC(=O)CCSc2ccc(Cl)cc2)no1`, the figure is 2.1%.
With `CN(C)c1ccc(NC(=O)CSc2nnc(C3CCCCC3)n2N)cc1`, the inhibition was -7.6%.
Take `Cc1sc2ncn(CC(=O)N3CCCC(C)C3)c(=O)c2c1S(=O)(=O)N1CCCCC1` (stereo unspecified): the inhibition is 7.1%.
Consider `CC(=O)N1CC(=O)Nc2ccc(F)cc2C1c1ccccc1` (stereo unspecified), for which the inhibition is 32.3%.
Next, `Cn1nc([N+](=O)[O-])c2c(-c3nc4ccccc4s3)c(N)n(C3CCCCC3)c2c1=O`: 97.9% (active).
Regarding `O=C(Nc1c(C(=O)N2CCC(N3CCCCC3)CC2)oc2ccccc12)c1ccc(F)cc1`, the inhibition was -2.2%.
As for `COc1ccc(C(=O)N(C)CCCC2CCCC2)cc1OC1CCN(C(C)C)CC1`, the figure is -11.7%; as for `O=c1[nH]c2ccccc2nc1/C=C/c1ccc(Cl)cc1`, 14.9%; as for `COC(=O)c1ccccc1NC(=O)CCS(=O)(=O)c1ccc(Br)cc1`, 89.7% (active).
Next, `CN(C)N1C(N)=C(C#N)C(c2cccc(Cl)c2)C2=C1CCCC2=O` (stereo unspecified): 0.6%; `O=C1COc2ccc(S(=O)(=O)N3CCC(C(=O)NCc4ccc(F)cc4)CC3)cc2N1`: -1.8%.
As for `O=C(O)CCCCC1CCSS1` (stereo unspecified), the figure is 97.7% (active).
For the compound `CCc1c(C)nc2c(-c3ccccc3)c(-c3ccccc3)[nH]n2c1=O`, the inhibition was 1.4%.
As for `c1cc(-c2nnc3sc(C4CCCCC4)nn23)ccn1`, the figure is -3.4%; as for `O=C(CCNC(=O)N1CC(=O)Nc2ccccc21)Nc1cccc(Cl)c1`, 2%; as for `Cc1ccc(N=Nc2cc(C)ccc2O)c(C)c1`, 0.1%.
As for `O=C(N/N=C/c1ccc([N+](=O)[O-])o1)c1cc2c(ccc3ccccc32)o1`, the figure is 98.8% (active); as for `CC(C)(C)NC(=O)N1CCN(c2ncccc2C(F)(F)F)CC1`, -1.3%.
Next, `Cc1cc(Cl)c2oc(C(=O)NC(C)c3ccncn3)c(C)c2c1` (stereo unspecified): -5.8%; `COc1ccc(S(=O)(=O)N2CCCC(C(=O)NCC3CCCO3)C2)cc1C` (stereo unspecified): -4.1%.
For the compound `CCCCNC(=O)NNC(=O)C1CC1(c1ccccc1)c1ccccc1` (stereo unspecified), the inhibition is 9.1%.
With `OCCC1CCCCN1CC(O)COCc1ccc(Cl)cc1` (stereo unspecified), the inhibition is -7.1%.
As for `CC1CCC(NCCNC(=O)c2ccco2)CC1` (stereo unspecified), the figure is -9.5%; as for `Cc1cc(-c2ccc(C)c(S(=O)(=O)NCCCN(Cc3ccccc3)C(C)C)c2)on1`, 3.1%.
Next, `CCOc1c(Br)cc(C(=O)N2CCCN(C)CC2)cc1OC`: 2.9%.
As for `Cc1ccc2nc(-c3ccncc3)cc(C(=O)Nc3ccc(OC(F)F)cc3)c2c1`, the figure is 69.1% (active); as for `Cc1ccc(-n2nc3c(=O)n(CCCC(=O)NCc4ccco4)nc(C)c3c2C)cc1`, -4.7%.
In the case of `O=C(NCCc1cnc[nH]1)Nc1cccc(C(F)(F)F)c1`, the inhibition is -4.7%.
Turning to `Nc1ccc2nc3c(=O)[nH]c(=S)[nH]c3nc2c1`, the inhibition was 61.5% (active).
Take `C=CCN(C(=O)CNC(=O)c1cccs1)C(C(=O)NC(C)(C)C)c1ccccc1` (stereo unspecified): the inhibition was -6%.
As for `Cc1ccc(NC(=O)COc2cccc(/C=C3\SC(=S)N(CCC(=O)O)C3=O)c2)cc1Cl`, the figure is 79.2% (active); as for `COc1ccc(CCC(=O)NCCc2cnc[nH]2)cc1`, -0.5%; as for `CCn1c(SCC(=O)N2CCOCC2)nc2c(c1=O)SC(C)C2` (stereo unspecified), -2.5%.
As for `Cn1nnc2cc(C(=O)Nc3ccccc3F)ccc21`, the inhibition is -4.2%.
Consider `CCN(C(=O)c1ccc(S(=O)(=O)N(C)C)cc1)C(C)C(=O)Nc1ccc(C)cc1` (stereo unspecified), for which the inhibition is 5.9%.
Next, `COC(=O)C1(CO)NC(c2ccc(C)cc2)C2C(=O)N(c3ccccc3)C(=O)C21` (stereo unspecified): -3.3%; `O=C(Nc1cccc(Cl)c1)OCCOc1ccccc1`: -0.9%; `Cc1ccc2oc(C(=O)N3CCN(C)C[C@@H]3C(C)C)c(C)c2c1`: -13.8%.
Next, `Cc1ccc(C)c(NC(=O)C(c2ccccc2)N2CCOCC2)c1` (stereo unspecified): 6.5%.
Next, `O=S(=O)(NCCc1csc(-c2cccnc2)n1)c1ccc(F)cc1`: -3.7%.
Regarding `O=C(CN1CCN(S(=O)(=O)c2ccc(Br)cc2)CC1)c1ccc(O)c(O)c1`, the inhibition was -4.1%.
As for `CCOc1ccccc1NC(=O)c1cc(-c2ccncc2)nc2c(Cl)cccc12`, the figure is 34.3%; as for `Nc1[nH]n2c(=O)cc(-c3ccccc3)nc2c1N=Nc1ccc2c(c1)OCO2`, 98.8% (active).
Take `COc1ccc(NC(=O)CN(CC(=O)Nc2ccc(OC)cc2)C(C)(C)CO)cc1`: the inhibition is 10.8%.
Turning to `COc1cc(Cl)ccc1OCc1cc(C(=O)NCC(C)c2ccccc2)no1` (stereo unspecified), the inhibition was 11.7%.
Next, `CC1=C(C(=O)Nc2cccc(C(=O)N3CCC(C(N)=O)CC3)c2)SCCO1`: 4.8%.
As for `O=C(Nc1ccccc1Cl)c1cc2ccccc2o/c1=N\O`, the figure is -1%.
As for `OC(COC(c1ccc(F)cc1)c1ccc(F)cc1)CN1CCCC(C(F)(F)F)C1` (stereo unspecified), the figure is -7.4%; as for `CCOC(=O)C1(Cc2cccc(Cl)c2)CCCN(C(=O)c2cc(CC)on2)C1` (stereo unspecified), -6.6%; as for `Fc1cccc(/C=N/n2c(C3CCCCC3)n[nH]c2=S)c1`, 0.6%.
As for `c1cncc(-c2nc(-c3ccc4c(c3)OCCO4)cs2)c1`, the inhibition is -10.9%.
Next, `COc1ccc(/C=N/NC(=O)c2[nH]c3ccc(C)cc3c2-c2ccccc2)c(C(=O)O)c1OC`: 6.7%; `COc1ccc(CC(=O)N/N=C(\C)CC(=O)Nc2ccc(N(C)C)cc2)cc1`: -12.6%.
As for `CCN(CC)c1ccc(NC(=O)c2c(C)noc2C)cc1`, the figure is -3.1%; as for `c1ccc(CCNC2CCCCCC2)cc1`, 14.2%; as for `C/C(=N\NC(=O)c1ccc(OC2OCCOC2Oc2ccc(C(=O)N/N=C(\C)c3ccncc3)cc2)cc1)c1ccncc1` (stereo unspecified), 92.7% (active).
Next, `O=C(CNCCc1ccccc1)Nc1ccc(C(=O)N2CCCCC2)cc1`: 3.1%; `COc1cc(OC)c(NC2=CC(=O)C(=O)c3ccccc32)cc1Cl`: 6.7%; `COc1ccc2c(c1)cc1c(=O)n(CC(=O)NC(C)CCc3ccccc3)nc(C)n12` (stereo unspecified): -4%.
Consider `CCN(CC)CCCNC(=O)c1ccc(C)c(NC(=O)C2=C(C)OCCS2)c1`, for which the inhibition was 5.7%.
Next, `O=C(O)CCN1C(=O)/C(=C2\C(=O)N(Cc3ccc(F)cc3)c3ccccc32)SC1=S`: 92.9% (active); `Cc1ccc(-n2nc3c(=O)n(CCCC(=O)NC4CCC(C)CC4)nc(C)c3c2C)cc1` (stereo unspecified): 23.9%.
Next, `Cc1ccc(NC(=O)CCC(=O)c2ccc(Br)cc2)cc1`: 8.7%.
Next, `CC(C)(C)SC(=O)C[C@@H]1NS(=O)(=O)OC2CCCCC21` (stereo partly specified): 24.7%; `C[n+]1cccc(C(=O)Nc2ccccc2)c1`: 13.8%; `O=C(N/N=C/c1cc(Br)cc([N+](=O)[O-])c1O)c1ccc(NC(=O)c2ccc(F)cc2)cc1`: 95.6% (active).
With `COc1cccc(-c2cc(C(=O)N3CCc4ccccc4C3)[nH]n2)c1`, the inhibition was 6.6%.
As for `O=C1Nc2ccccc2C1=Nc1ccc(F)cc1`, the figure is -4.5%.
